The list is not random: actives were taken first. Their share in the collection is about 21%.
Cycloheximide cs: Cycloheximide Counterscreen for Small Molecule Inhibitors of Shiga Toxin. 300,000 tested, 12% active. cell reporter, cycloheximide protein synthesis inhibition counterscreen. max response, %; in the data active = max response mostly above about 13%, no sharp cut-off; inactive = mostly below about 14%; also: read at 38.3 µM for the half of the compounds with a filed dose; 0% is about no effect
Pf growth 48h: Primary qHTS for delayed death inhibitors of the malarial parasite plastid, 48 hour incubation; Potency, µM (top dose mostly 28.7 µM), for the others: at the highest dose activity change, negative = inhibition, usual class: inhibitors; 310,000 tested, 5.9% active; P. falciparum luciferase growth in erythrocytes, 48 h; also: potency is read from the fitted curve at half-maximal effect; % is scaled to controls: 0 for no effect and ±100 for the full control effect
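Luminescence readout; reporter = integrated firefly luciferase in P. falciparum. RBC culture at 2% hematocrit, 0.1% parasitemia final, 37 C/5% CO2; decreased signal taken as growth inhibition.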
Giardia FBPA inh: qHTS Assay for Inhibitors of Fructose-1,6-bisphosphate Aldolase from Giardia Lamblia; A8B2U2; purified Giardia FBPA; Potency, µM (series often up to 59.6 µM), without a hit: top-dose activity, negative = inhibition, actives largely listed as inhibitors; 290,000 tested, 0.71% active; AID 2451, 2010; also: potency is read from the fitted curve at half-maximal effect; % is scaled to controls: 0 for no effect and ±100 for the full control effect; nearly all actives have a fitted effect of over 55% in size
Target sequence (A8B2U2 whole entry, looked up): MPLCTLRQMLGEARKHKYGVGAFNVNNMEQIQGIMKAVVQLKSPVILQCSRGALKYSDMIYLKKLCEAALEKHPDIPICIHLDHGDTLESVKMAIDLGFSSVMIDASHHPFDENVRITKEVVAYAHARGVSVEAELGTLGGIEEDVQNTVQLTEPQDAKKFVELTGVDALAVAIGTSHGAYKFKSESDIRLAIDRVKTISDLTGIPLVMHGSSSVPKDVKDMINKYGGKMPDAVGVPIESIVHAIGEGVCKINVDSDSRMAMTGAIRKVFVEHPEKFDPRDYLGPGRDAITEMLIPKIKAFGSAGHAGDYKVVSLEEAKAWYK
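Giardia FBPA (40 nM reagent) was preincubated 10 min at RT with compound (up to 57.5 uM final), then substrate plus GAPDH/TPI/NAD/arsenate coupling system with diaphorase/resazurin was added; resorufin fluorescence (525/598 nm) was read after 20 min.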
Shiga toxin inh: A qHTS for Small Molecule Inhibitors of Shiga Toxin; 290,000 tested, 9.2% active; AID 2315, 2010; inhibition, % at 38.7 µM; Vero cells, Shiga toxin protein synthesis inhibition reporter; in the data active = inhibition mostly above about 28%, no sharp cut-off; inactive = mostly below about 43%; also: 0% is about no effect
NS1 function inh: qHTS Assay for Inhibitors of Influenza NS1 Protein Function. Potency, µM (highest dose often 46.1 µM), without a hit: at the highest dose activity, positive = more growth. 270,000 tested, 0.4% active. AID 2326, 2010; calls by dose curve; also: potency is read from the fitted curve at half-maximal effect; actives are rising curves; nearly all actives have a fitted effect of over 50% in size
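Growth recovery, yeast-based: influenza A NS1 expressed in S. cerevisiae causes slow growth, and suppressors are detected by OD600. The parent strain without NS1 is used as positive control.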
Pf growth 96h: Primary qHTS for delayed death inhibitors of the malarial parasite plastid, 96 hour incubation; P. falciparum luciferase reporter growth, 96 h; Potency, µM (top dose mostly 28.7 µM), for the others: at the top dose activity change, negative = inhibition, hits mostly inhibitors; 320,000 tested, 6.9% active; AID 504834, 2011; also: potency is read from the fitted curve at half-maximal effect; % is scaled to controls: 0 for no effect and ±100 for the full control effect
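Luminescence readout: decreased luciferase signal marks inhibited growth of reporter-expressing P. falciparum in infected red cells (2% hematocrit, 0.05% parasitemia final), exposed to compound two generations (96 h, 37 C, 5% CO2).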
* hit, by the source's call; [ ] = dose if it differs, or a comment. Unless noted, calls follow the shape of the dose curve; as a rule, active = well fitted curve in the direction sought with a large enough effect; inconclusive = small, poorly fitted or top-dose-only effect, or another doubt; inactive = no such curve, though single readings can be large; an effect the other way counts as inactive or inconclusive.

What do the screens show for `CCCCS(=O)(=O)Nc1ccc(N2CCOCC2)c(S(=O)(=O)N2CCOCC2)c1`?
Cycloheximide cs: 1; Pf growth 48h: 21%; Giardia FBPA inh: 3%; Shiga toxin inh: 3; NS1 function inh: -7%; Pf growth 96h: -20%

What do the screens show for `Cc1cc(=O)n2[nH]c(N)c(N=Nc3ccccc3F)c2n1`?
Cycloheximide cs: 0; Pf growth 48h: -11%; Giardia FBPA inh: -19%; Shiga toxin inh: -3; NS1 function inh: -4%; Pf growth 96h: -22%

What do the screens show for `CC1Oc2ccccc2C=C1/C=N\NC(=O)c1cccnc1` (configuration not stated)?
Cycloheximide cs: 20*; Pf growth 48h: 0%; Giardia FBPA inh: 0%; Shiga toxin inh: 53*; NS1 function inh: -6%; Pf growth 96h: 3%

How did Cc1ccnc(NC(=O)c2cc3ccccc3o2)c1 do in these assays?
Pf growth 48h: inconclusive; Pf growth 96h: 59%

How did COCCN1C(=O)c2cc(C(=O)Nc3ccc(C)c(F)c3)ccc2C1Nc1ccc(C)c(F)c1 (configuration not stated) do in these assays?
Cycloheximide cs: 32*; Pf growth 48h: inconclusive; Giardia FBPA inh: -1%; Shiga toxin inh: 94*; NS1 function inh: 23%; Pf growth 96h: inconclusive

Results for CC(C)(CNC(=O)C1c2ccccc2-c2ccccc21)N1CCOCC1 ?
Cycloheximide cs: -1; Pf growth 48h: inconclusive; Giardia FBPA inh: 1%; Shiga toxin inh: 3; NS1 function inh: -1%; Pf growth 96h: -13%

How did O=C1CN2CCN(CC2)CC(=O)Nc2ccc(cc2)S(=O)(=O)c2ccc(cc2)NC(=O)CN2CCN(CC2)CC(=O)Nc2ccc(cc2)S(=O)(=O)c2ccc(cc2)N1 do in these assays?
NS1 function inh: 25%

How did Cc1cccc(C(=O)O/N=C2\CCSc3ccc(C)cc32)c1 do in these assays?
Cycloheximide cs: -3; Pf growth 48h: 9%; Giardia FBPA inh: 2%; Shiga toxin inh: -7; NS1 function inh: -6%; Pf growth 96h: 30%

Results for CC1=NN(Cc2ccccc2)C(=O)/C1=C\c1ccc(N(C)C)cc1 ?
Cycloheximide cs: 31*; Pf growth 48h: -1%; Giardia FBPA inh: -2%; Shiga toxin inh: 32*; NS1 function inh: -11%; Pf growth 96h: -5%

Results for CCCn1nc(C(=O)Nc2nc(-c3ccccn3)cs2)c2ccccc2c1=O ?
Pf growth 48h: 4.1µM*; Pf growth 96h: 4.1µM*

What do the screens show for `Cc1nn(-c2ccccc2)c(N)c1N=Nc1cccc(S(=O)(=O)N2CCOCC2)c1`?
Cycloheximide cs: 2; Pf growth 48h: inconclusive; Giardia FBPA inh: -2%; Shiga toxin inh: -3; NS1 function inh: 28%; Pf growth 96h: -29%

Results for O=C(NNC(=O)c1cc2ccccc2oc1=O)c1ccccc1 ?
Cycloheximide cs: 20*; Pf growth 48h: 45%; Giardia FBPA inh: -5%; Shiga toxin inh: 62*; NS1 function inh: -21%; Pf growth 96h: -23%

What do the screens show for `O=C(CC(c1ccco1)S(=O)(=O)c1ccccc1)c1ccccc1` (configuration not stated)?
Cycloheximide cs: 42*; Pf growth 48h: 39%; Giardia FBPA inh: 9%; Shiga toxin inh: 110*; Pf growth 96h: 13%

Results for Cc1cccc(CCN2C(N(C)C)=NC[C@@H]2CC(C)C)c1 ?
Pf growth 48h: 13µM*; Pf growth 96h: inconclusive

How did Cn1ccnc1SCC(=O)Nc1ccc2c(c1)OC(F)(F)O2 do in these assays?
Cycloheximide cs: 15*; Pf growth 48h: 0%; Giardia FBPA inh: 1%; Shiga toxin inh: 22; Pf growth 96h: 50%

Results for O=C(COC(=O)c1n[nH]c(=O)c2ccccc12)Nc1ccccc1 ?
Pf growth 48h: 2%; Pf growth 96h: 15%

How did Nc1c(-c2ccc3c(c2)OCCO3)oc2ccccc2c1=O do in these assays?
Cycloheximide cs: 33*; Pf growth 48h: 193%; Giardia FBPA inh: -1%; Shiga toxin inh: 70*; NS1 function inh: 6%; Pf growth 96h: 151%

How did CCCc1c(C(=O)Nc2ccc(C(F)(F)F)cc2)cnn1-c1ccccc1 do in these assays?
Cycloheximide cs: 1; Pf growth 48h: inconclusive; Giardia FBPA inh: -3%; Shiga toxin inh: -3; NS1 function inh: 2%; Pf growth 96h: inconclusive

What do the screens show for `COC(=O)C/C=C\[C@@H](C)[C@@H](/C=N\OC[C@@H]1O[C@H](c2ccccc2)C=C[C@@H]1Oc1ccc(OC)cc1)OC`?
Giardia FBPA inh: -3%[12.9 µM]

How did O=C(NC(=S)NNC(=O)c1cccs1)c1ccccc1 do in these assays?
Cycloheximide cs: 11*; Pf growth 48h: -25%; Shiga toxin inh: 33; NS1 function inh: -99%; Pf growth 96h: inconclusive

How did CCCC(=O)Nc1ccc2nc(SCC(=O)Nc3ccc(N4CCOCC4)c(Cl)c3)sc2c1 do in these assays?
Cycloheximide cs: 52*; Pf growth 48h: inconclusive; Giardia FBPA inh: 1%; Shiga toxin inh: 150*; NS1 function inh: 4%; Pf growth 96h: inconclusive

What do the screens show for `CC(=O)c1ccc(NC(=O)c2ccc(C)c(Br)c2)cc1`?
Cycloheximide cs: 60*; Pf growth 48h: 18%; Giardia FBPA inh: 16%; Shiga toxin inh: 73*; NS1 function inh: 0%; Pf growth 96h: inconclusive

Results for Cn1ccnc1C(=O)c1cc(=O)c2ccccc2o1 ?
Cycloheximide cs: -7; Pf growth 48h: 13%; Giardia FBPA inh: 2%; Shiga toxin inh: 3; NS1 function inh: -4%; Pf growth 96h: 4%

How did CCOC(=O)N1CCN(S(=O)(=O)c2ccc(C(=O)N(CCCN(C)C)c3nc4c(F)cc(F)cc4s3)cc2)CC1 do in these assays?
Pf growth 48h: 4%; Pf growth 96h: 4%

How did c1ccc(N/N=C(\Cc2ncc[nH]2)c2ccccc2)cc1 do in these assays?
Cycloheximide cs: 8; Pf growth 48h: inconclusive; Giardia FBPA inh: -14%; Shiga toxin inh: 29; Pf growth 96h: 9.3µM*

How did COC(=O)Nc1ccc2c(c1)N(C(=O)CCN1CCN3CCCC3C1)c1ccccc1CC2 (configuration not stated) do in these assays?
Cycloheximide cs: -4; Pf growth 48h: -28%; Giardia FBPA inh: -22%; Shiga toxin inh: -2; NS1 function inh: 3%; Pf growth 96h: inconclusive

How did COc1cc(/C=N/N=C2/NC(=O)C(c3ccccc3)S2)ccc1O (configuration not stated) do in these assays?
Cycloheximide cs: 6; Pf growth 48h: -16%; Giardia FBPA inh: -1%; Shiga toxin inh: -2; NS1 function inh: 12%; Pf growth 96h: -12%

How did COc1ccc2c(c1)C(=O)[C@H](OC(=O)N[C@H]1CCCc3ccccc31)[C@@H](c1ccc(OC)c(Br)c1)O2 do in these assays?
Giardia FBPA inh: 2%

Bioassay records from PubChem.
